# CF NFkB block: cystic fibrosis NF-kB activation inhibition; hit rate 0.86% among 360,000; KKLEB NF-kB-GFP reporter, PAF-induced, GFP fluorescence overnight; inhibition, % at 5 µM;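 active = at least 50% inhibition at 5 µM, scaled per plate between neutral and stimulator controls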;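 also: PAF is a Pseudomonas aeruginosa culture filtrate used as stimulus; plate controls were PAF-stimulated DMSO wells for no effect and unstimulated DMSO wells for full effect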
# KKLEB cytotox: reduces viability of KKLEB cystic fibrosis airway cells; KKLEB CF airway cells viability, ATPlite luminescence, overnight; stronger effect = lower value; cells stimulated with P. aeruginosa culture filtrate; activity change (cytotoxicity), % at 5 µM; hit rate 0.36% among 360,000;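 active = corrected activity change at or below -50% at 5 µM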
# Mdm2-MdmX inh: disrupts the human Mdm2-MdmX interaction. O15151+Q00987. SaOS-2 split-luciferase Mdm2/MdmX complementation, luminescence. inhibition, % at 8 µM. hit rate 3% among 330,000. AID 485346;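 active = inhibition of at least 50% at 8 µM in the primary screen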
# Peg3 prom inh: inhibitors of Peg3 promoter; inhibition, % at 20 µM; hit rate 1.7% among 360,000; AID 588405; HeLa PEG-Prom luciferase reporter, luminescence, overnight;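 active = inhibition of at least 50% at 20 µM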
# ABHD5 PLIN5 PPI: ABHD5-PLIN5 protein interaction inhibition; Q00G26+Q8WTS1; Split G. princeps luciferase complementation, luminescence, 4 h; inhibition, % at 4 µM; hit rate 0.78% among 360,000; AID 602281;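 active = inhibition above the mean inhibition across every tested compound plus 3 SD, cut at about 22% in these data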;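 also: 0% = DMSO only wells and the 100% control is not disclosed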
# HIF-2a block: HIF-2a inhibition | hit rate 0.72% among 360,000 | 786-0 RCC cells HIF-2a reporter, luciferase luminescence, overnight | inhibition, % at 18.8 µM;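 active = inhibition of the luminescence signal of 40% or more relative to plate controls, in a single-dose primary screen at 18.75 µM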
# CF NFkB conf: confirmation of cystic fibrosis induced NF-kB inhibitors; shares compounds with CF NFkB block; KKLEB CF airway cells, PAF-induced NF-kB-GFP fluorescence, overnight; inhibition, % at 5 µM; hit rate 64% among 1,300; in the data active = inhibition above about 40%;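 also: stimulus PAF is a Pseudomonas aeruginosa filtrate and not platelet activating factor; plate controls were DMSO wells with stimulus for no effect and unstimulated DMSO wells for full effect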
# * hit, by the source's call; . = not tested or not shown. A selection: hits, their analogues and other compounds. The true share with any hit is near 4.6%.
SMILES,CF NFkB block,KKLEB cytotox,Mdm2-MdmX inh,Peg3 prom inh,ABHD5 PLIN5 PPI,HIF-2a block,CF NFkB conf
CNC(=O)c1ccc(NC(=O)Cc2ccc(S(=O)(=O)N3CCOCC3)s2)cc1,8.0,-0.7,7.7,4.0,0.8,9.4,.
CCOc1ccc(C(C(=O)NC2CCCC2)N(C(=O)c2snc(C(N)=O)c2N)c2cccc(O)c2)cc1 (stereo not drawn),75.0*,-11.0,44.4,52.7*,-22.8,1.3,69.8*
Cc1ccc(CNc2ncnc3ccc(-c4ccoc4C)cc23)o1,73.5*,-5.0,.,18.5,11.4,14.6,96.9*
O=[N+]([O-])c1ccc2[nH]c(=S)sc2c1,16.3,-3.9,.,17.2,-11.1,-3.8,.
CC(=O)c1cccc(OCC(=O)N(Cc2ccco2)c2c(N)n(Cc3ccccc3)c(=O)[nH]c2=O)c1,18.3,-26.9,1.4,6.5,-3.2,4.9,.
O=C1NC(=S)N/C1=C\c1cccnc1,54.1*,-2.5,35.3,15.4,5.6,18.2,64.2*
CC(C)C[C@@H](CN1CCCC1CN1C(=S)NC[C@@H]1Cc1ccc(O)cc1)N1C[C@H](Cc2ccc(O)cc2)N(CC2CCCCC2)C1=S (stereo partly drawn),58.6*,-17.7,.,92.7*,-10.1,-38.4,59.9*
COc1cc(C)ccc1N(CCCN1C(=O)c2cccc3cccc(c23)C1=O)C(=O)c1cccs1,12.9,-5.7,-7.4,12.0,5.6,12.2,.
O=C(O)Cc1ccc(O)c(O)c1,-3.6,-10.8,7.8,-8.7,-2.1,9.8,.
COC(=O)[C@]12CCCCC=C1N(Cc1cccc3ccccc13)C(=O)[C@H](CC(=O)NCc1cccs1)C2,.,.,.,.,-5.8,-14.2,.
COc1cc(C(=O)c2cc3c(cc2C)OCO3)cc(OC)c1OC,57.6*,-18.6,.,-71.3,0.3,5.1,82.5*
NC(c1ccccc1)c1csc(NC(=O)Nc2cccc(Cl)c2)n1 (stereo not drawn),58.7*,-0.6,.,107.9*,2.6,-27.8,59.3*
COc1ccc(NC(=O)COC(=O)c2c(NC(C)=O)sc(C)c2C)cc1,55.6*,-45.1,.,4.5,4.5,-9.5,24.0
Cc1nnc(Sc2nc3ccccc3o2)c2ccccc12,55.2*,-35.4,36.7,-101.7,8.7,-39.6,52.1*
O=C1C(=O)N(CCS(=O)(=O)c2ccccc2)c2ccc(F)cc21,65.6*,-16.8,24.1,4.8,-9.6,-12.7,22.0
O=S(=O)(NCc1nnnn1-c1ccc(F)cc1)c1ccc(F)cc1,-14.9,-3.1,.,-2.1,-1.7,1.9,.
O=C(O)CCn1cc(/C=C2/NC(=S)N(c3ccccc3)C2=O)c(-c2ccccc2)n1,-16.2,16.8,0.2,11.3,-0.2,10.4,.
Cn1c(N)nc2nc[nH]c2c1=S,2.2,-5.9,.,-4.5,-6.5,7.1,.
CCC(C(=O)NC1CCCC1)n1c(-c2ccnc3ccccc23)nc2ccccc21 (stereo not drawn),.,.,.,.,2.1,10.0,.
O=C1NC(=S)N/C1=C/c1cccnc1,51.5*,-6.3,45.5,-2.1,-1.4,11.6,46.5*
COc1ccc(COC(=O)C2=C(C)NC(=O)NC2c2ccc(F)cc2)cc1 (stereo not drawn),60.5*,-5.6,40.0,26.8,-9.6,32.9,59.0*
c1ccc(C2[C@H]3CN(Cc4cccnc4)[C@H](c4ccccc4)C34CC2(c2ccccc2)C4)cc1 (stereo partly drawn),53.4*,-19.0,41.5,7.0,-8.4,-19.4,4.8
CNC(=O)c1cc(Oc2ccc(NC(=O)c3[nH]c(-c4ccccc4)c4c3C(=O)N(C)C4=O)cc2)ccn1,-25.0,2.3,.,10.3,-4.8,17.2,.
COc1ccc(NC(=O)Nc2nnc(-c3ccncc3)s2)cc1,58.2*,-21.2,32.6,-106.4,-0.2,-174.2,53.2*
Cc1cc(C)c(S(=O)(=O)Nc2ccc(C(=O)O)cc2)cc1S(=O)(=O)Nc1ccc(C(=O)O)cc1,-5.6,7.0,17.8,-4.7,-0.2,5.0,.
CN(c1ccccc1)c1ccc(/C=N/N2CCOCC2)cc1,-9.3,-18.7,-163.3,-223.5,-5.3,-223.6,.

# Screening results (PubChem BioAssay)
